Laboratory results from PubChem BioAssay AID1159580 (chemical genetic matrix, 2015).
Screen size: about 5,500 compounds; about 2,000 (36%) were called active. Not shown: some 18% with an inconclusive outcome. No stated cut-off is given here; in the data, active means normalized growth mostly below about 0.91 (no sharp cut-off); inconclusive means no clear call, values can overlap the other calls; inactive means mostly above about 0.92. Some of the results follow.

Assay: chemical genetic growth profiling, strain panel (AID 1159580);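 further: tested at 20 µM; growth read once vehicle control cultures reached saturation at 30 °C; 1 = growth at the plate median or of vehicle wells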
Settings: S. cerevisiae deletion strains, growth OD
[1] = locus YAR019C, strain CDC15, stronger effect = lower value
[2] = locus YBL105C, strain PKC1, stronger effect = lower value
[3] = locus YBR135W, strain CKS1, stronger effect = lower value
[4] = locus YBR136W, strain MEC1, stronger effect = lower value
[5] = locus YBR160W, strain CDC28, stronger effect = lower value
[6] = locus YDL017W, strain CDC7, stronger effect = lower value
[7] = locus YDL028C, strain MPS1, stronger effect = lower value
[8] = locus YDL101C, strain DUN1, stronger effect = lower value
[9] = locus YDL108W, strain KIN28, stronger effect = lower value
[10] = locus YDL132W, strain cdc53, stronger effect = lower value
[11] = locus YDL214C, strain PRR2, stronger effect = lower value
[12] = locus YDR052C, strain DBF4, stronger effect = lower value
[13] = locus YDR054C, strain cdc34, stronger effect = lower value
[14] = locus YDR226W, strain ADK1, stronger effect = lower value
[15] = locus YDR477W, strain SNF1, stronger effect = lower value
[16] = locus YER123W, strain YCK3, stronger effect = lower value
[17] = locus YER133W, strain GLC7, stronger effect = lower value
[18] = locus YFL009W, strain cdc4, stronger effect = lower value
[19] = locus YFL029C, strain CAK1, stronger effect = lower value
[20] = locus YFR003C, strain YPI1, stronger effect = lower value
[21] = locus YFR019W, strain FAB1, stronger effect = lower value
[22] = locus YFR028C, strain CDC14, stronger effect = lower value
[23] = locus YGR040W, strain KSS1, stronger effect = lower value
[24] = locus YGR052W, strain FMP48, stronger effect = lower value
[25] = locus YGR092W, strain DBF2, stronger effect = lower value
[26] = locus YHR030C, strain SLT2, stronger effect = lower value
[27] = locus YHR079C, strain IRE1, stronger effect = lower value
[28] = locus YHR082C, strain KSP1, stronger effect = lower value
[29] = locus YHR205W, strain SCH9, stronger effect = lower value
[30] = locus YIL147C, strain SLN1, stronger effect = lower value
[31] = locus YJL095W, strain BCK1, stronger effect = lower value
[32] = locus YJL128C, strain PBS2, stronger effect = lower value
[33] = locus YJL157C, strain FAR1, stronger effect = lower value
[34] = locus YJR016C, strain ILV3, stronger effect = lower value
[35] = locus YJR066W, strain TOR1 (second series), stronger effect = lower value
[36] = locus YJR066W, strain TOR1, stronger effect = lower value
[37] = locus YKL048C, strain ELM1, stronger effect = lower value
[38] = locus YKL067W, strain YNK1, stronger effect = lower value
[39] = locus YKL101W, strain HSL1, stronger effect = lower value
[40] = locus YKL193C, strain SDS22, stronger effect = lower value
[41] = locus YKL203C, strain TOR2, stronger effect = lower value
[42] = locus YLR113W, strain HOG1, stronger effect = lower value
[43] = locus YLR133W, strain CKI1, stronger effect = lower value
[44] = locus YLR403W, strain SFP1, stronger effect = lower value
[45] = locus YML070W, strain DAK1, stronger effect = lower value
[46] = locus YMR001C, strain CDC5, stronger effect = lower value
[47] = locus YMR205C, strain PFK2 (second series), stronger effect = lower value
[48] = locus YMR277W, strain FCP1, stronger effect = lower value
[49] = locus YNL006W, strain LST8, stronger effect = lower value
[50] = locus YNL020C, strain ARK1, stronger effect = lower value
[51] = locus YNL161W, strain CBK1, stronger effect = lower value
[52] = locus YNL183C, strain NPR1, stronger effect = lower value
[53] = locus YNL207W, strain RIO2, stronger effect = lower value
[54] = locus YNL222W, strain SSU72, stronger effect = lower value
[55] = locus YNL307C, strain MCK1 (second series), stronger effect = lower value
[56] = locus YOL078W, strain AVO1, stronger effect = lower value
[57] = locus YOL136C, strain PFK27, stronger effect = lower value
[58] = locus YOR061W, strain CKA2, stronger effect = lower value
[59] = locus YOR119C, strain RIO1, stronger effect = lower value
[60] = locus YOR231W, strain MKK1, stronger effect = lower value
[61] = locus YOR329C, strain SCD5, stronger effect = lower value
[62] = locus YPL031C, strain PHO85, stronger effect = lower value
[63] = locus YPL153C, strain RAD53, stronger effect = lower value
[64] = locus YPL204W, strain HRR25, stronger effect = lower value
[65] = locus YPL209C, strain IPL1, stronger effect = lower value
[66] = locus YPL256C, strain CLN2, stronger effect = lower value
[67] = locus YPR025C, strain CCL1, stronger effect = lower value
[68] = locus YPR106W, strain ISR1, stronger effect = lower value
[69] = locus YPR111W, strain DBF20, stronger effect = lower value
[70] = strain NNK1, stronger effect = lower value
[71] = strain TSCII, stronger effect = lower value

Measured: normalized growth

Nc1ccccc1C(=O)N/N=C\c1cc(Cl)cc(Cl)c1O
active: [16] 0.435 | [24] 0.325 | [25] 0.13 | [26] 0.657 | [27] 0.485 | [29] 0.564 | [31] 0.425 | [33] 0.685 | [35] 0.404 | [37] 0.579 | [38] 0.649 | [39] 0.301 | [41] 0.65 | [42] 0.434 | [43] 0.586 | [45] 0.494 | [47] 0.527 | [50] 0.516 | [52] 0.43 | [55] 0.27 | [57] 0.588 | [58] 0.491 | [59] 0.696 | [60] 0.393 | [63] 0.583 | [64] 0.655 | [66] 0.456
inactive: [1] 0.968 | [2] 0.958 | [3] 0.97 | [4] 0.962 | [5] 0.968 | [6] 0.963 | [7] 0.964 | [8] 0.97 | [9] 0.965 | [10] 0.954 | [11] 0.758 | [12] 0.959 | [13] 0.955 | [14] 0.957 | [15] 0.694 | [17] 0.76 | [18] 0.949 | [19] 0.966 | [20] 0.962 | [21] 0.838 | [22] 0.948 | [23] 0.777 | [28] 0.682 | [30] 0.963 | [32] 0.972 | [34] 0.976 | [36] 0.546 | [40] 0.967 | [44] 0.669 | [46] 0.956 | [48] 0.958 | [49] 0.967 | [51] 0.967 | [53] 0.948 | [54] 0.967 | [56] 0.969 | [61] 0.97 | [62] 0.688 | [65] 0.969 | [67] 0.967 | [68] 0.96 | [69] 0.946 | [70] 0.939 | [71] 0.962

CC(C)(C)c1ccc(C(=O)N/N=C\c2cc(Cl)cc(Cl)c2O)cc1
active: locus YAL013W, strain DEP1, stronger effect = lower value 0.909 | locus YBR229C, strain ROT2, stronger effect = lower value 0.832 | locus YCL061C, strain MRC1, stronger effect = lower value 0.818 | [8] 0.852 | locus YEL061C, strain CIN8, stronger effect = lower value 0.624 | locus YGR078C, strain PAC10, stronger effect = lower value 0.847 | [26] 0.452 | locus YHR087W, strain rtc3, stronger effect = lower value 0.872 | locus YJR043C, strain POL32, stronger effect = lower value 0.876 | locus YKL190W, strain CNB1, stronger effect = lower value 0.316 | locus YLR039C, strain RIC1, stronger effect = lower value 0.165 | locus YLR085C, strain ARP6, stronger effect = lower value 0.285 | locus YLR262C, strain YPT6, stronger effect = lower value 0.182 | locus YML094W, strain GIM5, stronger effect = lower value 0.645 | locus YMR219W, strain ESC1, stronger effect = lower value 0.83 | locus YNL128W, strain TEP1, stronger effect = lower value 0.377 | locus YNL153C, strain GIM3, stronger effect = lower value 0.826 | locus YNL298W, strain CLA4 (second series), stronger effect = lower value 0.642 | locus YNR030W, strain Alg12, stronger effect = lower value 0.617 | locus YPL241C, strain CIN2, stronger effect = lower value 0.428
inactive: locus YDR150W, strain NUM1, stronger effect = lower value 1.19 | locus YJR075W, strain HOC1, stronger effect = lower value 0.996 | locus YLR058C, strain SHM2 (second series), stronger effect = lower value 0.97 | locus YMR263W, strain SAP30, stronger effect = lower value 0.893 | locus YNL322C, strain KRE1, stronger effect = lower value 0.998 | locus YPL055C, strain LGE1, stronger effect = lower value 0.858 | locus YPR135W, strain CTF4, stronger effect = lower value 0.69

O=C(N/N=C\c1cc(Cl)cc(Cl)c1O)c1ccccc1Oc1ccccc1
active: [42] 0.722 | [66] 0.818
inactive: [1] 0.965 | [2] 0.967 | [3] 0.981 | [4] 0.964 | [5] 0.974 | [6] 0.975 | [7] 0.963 | [8] 0.981 | [9] 0.958 | [10] 0.955 | [11] 0.933 | [12] 0.97 | [13] 0.96 | [14] 0.966 | [15] 0.945 | [16] 0.882 | [17] 0.949 | [18] 0.958 | [19] 0.953 | [20] 0.961 | [21] 0.946 | [22] 0.962 | [23] 0.934 | [24] 0.929 | [25] 0.885 | [26] 0.855 | [27] 0.917 | [28] 0.916 | [29] 0.844 | [30] 0.967 | [31] 0.871 | [32] 0.921 | [33] 0.939 | [34] 0.974 | [35] 0.939 | [36] 0.933 | [37] 0.895 | [38] 0.901 | [39] 0.89 | [40] 0.965 | [41] 0.969 | [43] 0.926 | [44] 0.925 | [45] 0.891 | [46] 0.961 | [47] 0.913 | [48] 0.971 | [49] 0.982 | [50] 0.906 | [51] 0.971 | [52] 0.88 | [53] 0.945 | [54] 0.971 | [55] 0.906 | [56] 0.975 | [57] 0.913 | [58] 0.905 | [59] 0.922 | [60] 0.91 | [61] 0.976 | [62] 0.938 | [63] 0.924 | [64] 0.919 | [65] 0.982 | [67] 0.966 | [68] 0.968 | [69] 0.952 | [70] 0.959 | [71] 0.967
